Drawing on PubChem BioAssay AID460 (PCMD, 2006), this text covers inhibition for 98 molecules.

Among all 58,000 compounds or so, about 100 (0.17%) were called active. Rule as the data show it: active = inhibition above about 45%; inactive = the rest. This excerpt belongs to a sample that is enriched for actives.

Procathepsin L (Homo sapiens), sequence (P07711 114-288 limits assumed): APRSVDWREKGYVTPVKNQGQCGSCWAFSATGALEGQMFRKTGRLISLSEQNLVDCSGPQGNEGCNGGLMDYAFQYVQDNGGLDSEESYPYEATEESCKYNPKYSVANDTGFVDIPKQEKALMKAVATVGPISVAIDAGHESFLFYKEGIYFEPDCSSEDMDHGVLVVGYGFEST
Procathepsin L (Homo sapiens), sequence (P07711 292-333 limits assumed): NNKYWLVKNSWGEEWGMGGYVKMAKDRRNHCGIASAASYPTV

This assay addresses Procathepsin L (Homo sapiens) (UniProt P07711). In words: inhibitors of human cathepsin L, biochemical (AID 460).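 Also: 0% = enzyme with no compound and 100% = no enzyme blank.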 The settings on record: purified cathepsin L, fluorogenic substrate, fluorescence; active compounds read high;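 tested at 10 µM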.
For orientation: inhibition means the relative decrease from the control value, in per cent. Regarding `CC1(C)CC(=O)C(C=NCc2cccnc2)=C(O)C1`, the inhibition is 3% (inactive). As for `COc1ccc(C2CC(c3ccccc3)Nc3ncnn32)cc1` (stereo not drawn), the inhibition was 20.2% (inactive). `Cn1c(=O)c2cn(-c3cccc4ccccc34)cc2n(C)c1=O`: the inhibition was 6.9% (inactive).

For the molecule `c1ccc2[nH]c(-c3nc4ccccc4[nH]3)nc2c1`, the inhibition was 3.52% (inactive). Then `CCOC(=O)c1cc2c(n(-c3ccc(C)cc3)c1=O)CCCC2=O`, with -1.99% (inactive); and `Cc1ccc(-c2nnn(CC(=O)N(CCO)C(C(=O)NC(C)(C)C)c3ccncc3)n2)cc1` (stereo not drawn), with -1.4% (inactive); and `Cc1ccccc1-c1ccc(Nc2ccc(C(=O)N3CCOCC3)cc2)nn1`, with -0.35% (inactive). On to `CCCn1c(=NC(C)=O)c(C(=O)OCC)cc2c(=O)n3ccccc3nc21`, for which the inhibition is -149% (inactive). As for `C[N+](C)(C)CCNC(=O)c1c(O)c2c([nH]c1=O)CCCC2`, the inhibition was 8.42% (inactive).

Regarding `CCOc1cccc(=O)c2c(C)n(CC3CCCO3)c(C)c12` (stereo not drawn), the inhibition was -0.25% (inactive). On to `Cc1cc(NC(=O)CCC2COc3ccccc3O2)no1` (stereo not drawn), for which the inhibition is 0.43% (inactive). Regarding `CCCOc1ccc(CN(CCO)CCO)cc1C(=O)OC`, the inhibition is 8.62% (inactive).

As to `C=CCn1c2ccccc2c2nnc(SC(CC)C(=O)Nc3nc(C)c(C(=O)OCC)s3)nc21` (stereo not drawn), the inhibition is -6.76% (inactive). Regarding `C=CCc1cccc2cc(C(=O)OCC)c(=O)oc12`, the inhibition was 5.84% (inactive).

As for `CCCCCCC(=O)N(O)C1CC(=O)N(c2ccccc2)C1=O` (stereo not drawn), the inhibition is -5.53% (inactive).

For the molecule `Cc1cc(Cl)c(S(=O)(=O)NCCC(=O)O)cc1OCC(N)=O`, the inhibition was 4.48% (inactive). For `CCOC(=O)N1CCN(C(=O)CN(C2CCCCC2)S(C)(=O)=O)CC1`, the inhibition is -8.17% (inactive). As to `CCC1CCCCN1CCNS(=O)(=O)c1ccc2c(c1)CCN2C(C)=O` (stereo not drawn), the inhibition was 12.7% (inactive). Turning to `COc1ccc(OC)c(S(=O)(=O)N(C)CC(=O)N2CCN(c3ccccc3)CC2)c1`, the inhibition was -0.18% (inactive).

For `CN(Cc1ccccc1)Cc1ccccc1F`, the inhibition is 6.62% (inactive). Regarding `Fc1ccc2[nH]c3c(N4CCN(Cc5ccc6c(c5)OCO6)CC4)ncnc3c2c1`, the inhibition was -9.64% (inactive). Regarding `COc1cc(C2C(C#N)=C(C)NC3=C2C(=O)CC(C)(C)C3)ccc1O` (stereo not drawn), the inhibition is 4.18% (inactive). Then `COc1ccc(CCNc2ncnc3nc[nH]c23)cc1OC`, with -2.05% (inactive); and `Cc1cccc(OCc2nnc(SCc3nc4cc(C(F)(F)F)ccc4c(=O)[nH]3)o2)c1`, with -0.3% (inactive); and `Cn1c(/C(C#N)=C2/CCCCCN2)nc2ccccc21`, with -2.23% (inactive). Regarding `COc1ccc(NC2CC(=O)N(C)C2=O)cc1` (stereo not drawn), the inhibition was 4.64% (inactive). Turning to `c1ccc(-c2noc(-c3cccs3)n2)nc1`, the inhibition was 0.38% (inactive). As for `CC(=O)N=c1ncn(CC(COC(C)=O)OC(C)=O)c2nc[nH]c12` (stereo not drawn), the inhibition was -1.89% (inactive). For `CN(C(=O)COc1ccccc1)c1nnc(-c2ccncc2)s1`, the inhibition was -26.7% (inactive). Then `CCOC(=O)C1CCc2nc3ccccc3c(=O)n21` (stereo not drawn), with 17.4% (inactive); and `C[C@H](NC(=O)OC(C)(C)C)c1nnc(SCC(N)=O)o1`, with 9.7% (inactive).

As for `CC1=NC2(CCCc3c2no[n+]3[O-])N(O)C1(C)C` (stereo not drawn), the inhibition was 1.32% (inactive).

Regarding `COc1ccc(NC(=O)CN2CCN(S(=O)(=O)c3ccc(F)cc3)CC2)cc1Cl`, the inhibition is 20.1% (inactive). On to `COc1ccc2[nH]c(=O)c(CN(CC3CCCO3)C(=O)Nc3ccccc3)cc2c1` (stereo not drawn), for which the inhibition is -6.3% (inactive).

`CC12COC3(C(=O)Nc4ccc(Cl)cn4)CC1CCC32C` (stereo not drawn): the inhibition was 11.5% (inactive). With `CCOCCOC(=O)C1=C(C)N(C)C(=O)NC1c1ccccc1F` (stereo not drawn), the inhibition is -0.79% (inactive). Then `Cc1cc(C)cc(NC(=O)N2CCC(NC(=O)c3ccc(F)cc3)CC2)c1`, with 15.2% (inactive); and `COc1ccc(Br)cc1/C=N/n1c(C)nnc1C`, with 12.8% (inactive). Turning to `CC1CCc2c(sc3c2C2=NS(=O)(=O)CCN2C=N3)C1` (stereo not drawn), the inhibition was 0.12% (inactive).

Regarding `CCn1c(SCC(=O)Nc2nc3ccc(OC)cc3s2)nnc1-c1ccoc1C`, the inhibition is 19.9% (inactive). `CN1CCN(S(=O)(=O)c2ccc3[nH]cc(C(=O)O)c(=O)c3c2)CC1`: the inhibition is -3.14% (inactive).

As to `N#Cc1c2c(c(N3CCN(CCO)CC3)n3c1nc1ccccc13)CCCC2`, the inhibition is 10.1% (inactive).

Turning to `CCc1nnc(NC(=O)CCC(=O)O)s1`, the inhibition was 3.51% (inactive).

`Cc1ccc(N2C(=O)CC(NCc3ccc4c(c3)OCO4)C2=O)cc1Cl` (stereo not drawn): the inhibition was -2.37% (inactive). As to `COc1ccc(OCCCON2C(=O)c3ccccc3C2=O)cc1`, the inhibition is -4.83% (inactive). Regarding `Cc1cccn2c(=O)c3cc(C#N)c(=O)n(CCCN4CCOCC4)c3nc12`, the inhibition was -56.6% (inactive). Take `NS(=O)(=O)c1ccc(CCNC(=O)Nc2ccc(Cl)cc2)cc1`: the inhibition is 0.5% (inactive). For the molecule `OC1CN=C2Sc3ccccc3N2C1` (stereo not drawn), the inhibition was -0.84% (inactive). With `Fc1c(F)c(C(F)(F)F)c(F)c(F)c1N1CCN(c2ccc3nnc(C(F)(F)F)n3n2)CC1`, the inhibition is -17% (inactive). In the case of `Cc1c(C)c2cc3c4c(oc3c(C)c2oc1=O)CCCC4` it was 2.98% (inactive); in that of `Cc1nc2ccc(NC(=O)N3CCC(c4ccccc4)C3)cc2nc1C` (stereo not drawn), -130% (inactive). Regarding `CC(C)Cc1nc(N2CCOCC2)c(C#N)c2c1CCC2`, the inhibition is -1.22% (inactive). Then `Cc1cc2cc(CNC(=O)c3ccc(S(=O)(=O)N4CCOCC4)cc3)ccc2[nH]1`, with 4.06% (inactive).

Consider `Cc1ccc(S(=O)(=O)C2(S(=O)(=O)c3ccc(C)cc3)CCCC2)cc1`, for which the inhibition was -3.77% (inactive).

As for `O=C(/C(=N\O)n1cncn1)c1ccc(Br)cc1Br`, the inhibition is 5.57% (inactive). Regarding `CCOc1ccc(C(=O)Nc2ccncc2)cc1`, the inhibition is 21.4% (inactive). Take `O=C(c1ccc2c(c1)N(Cc1ccc(F)cc1)C(=O)CS2)N1CCOCC1`: the inhibition was -0.56% (inactive).

`CCOC(=O)C1(C(F)(F)F)N=C(N(C)C)OC(N(C)C)=N1`: the inhibition was -0.15% (inactive). In the case of `COc1ccc(CCN=C2SCC(=O)N2C)cc1OC` it was 11.7% (inactive); in that of `CC(C)c1ccc(NS(=O)(=O)c2cn(C)c(=O)n(C)c2=O)cc1`, 12.5% (inactive).

Regarding `Cn1c(=O)n(CCc2ccccc2)c(=O)c2c1nc1n2CCCN1c1ccccc1`, the inhibition was 0.95% (inactive).

With `CCOC(=O)c1[nH]c2ccc(C)cc2c1N=C(C)N(C)C`, the inhibition was 0.54% (inactive).

With `CCC(C)n1[nH]c(=O)c2c(C)cc(C)nc21` (stereo not drawn), the inhibition was 12.4% (inactive).

On to `O=C(O)C1CC=CCC1C(=O)NCCc1ccccc1` (stereo not drawn), for which the inhibition is -8.83% (inactive). Take `COC(=O)c1c(NC(=O)c2cccs2)sc2c1CCCC2`: the inhibition was -9.15% (inactive). With `COc1ccc(CN2CN(C(C)C)CSC2=S)cc1`, the inhibition was 17% (inactive).

`Cc1cc(C(F)(F)F)nn1-c1nc(-c2ccco2)cc(C(F)(F)F)n1`: the inhibition was 1.46% (inactive). Regarding `CCN(CC)S(=O)(=O)c1cccc(C(=O)Nc2ccccc2)c1`, the inhibition was -8.69% (inactive). With `CCOC(=O)c1c(C)nc(-c2ccccc2)nc1NC(=O)C(C)C`, the inhibition is 22.7% (inactive). Turning to `N#CNC1=NCN(CCc2ccccc2)CN1`, the inhibition is 17.9% (inactive).

Turning to `C=CCNC(=O)c1ccc(C)c(Br)c1`, the inhibition is 21.6% (inactive).

Regarding `COC(=O)c1cc(OC)c(OC)cc1NC(=O)C1CCCO1` (stereo not drawn), the inhibition was 17.4% (inactive). Regarding `COCCNC(=O)C(C#N)c1nc2ccccc2nc1N1CCN(Cc2ccc3c(c2)OCO3)CC1` (stereo not drawn), the inhibition was -9.53% (inactive). As to `Cc1ccc(-n2nc3c(c2NC(=O)c2ccc4c(c2)OCO4)CSC3)c(C)c1`, the inhibition was -0.76% (inactive). Turning to `O=c1cc(O)nc(SCc2ccccc2Cl)[nH]1`, the inhibition was -2.97% (inactive).

For `Cn1c(=O)c(C(=O)Nc2ncccn2)c(O)c2ccccc21`, the inhibition is -15.3% (inactive). Regarding `COC(=O)C1=C(C)N(C)C(C)=C(C(=O)OC)C1c1cccc(Br)c1`, the inhibition is 10.9% (inactive). With `CCCC(=O)N1c2ccccc2NC2=C(C(=O)CCC2)C1c1ccc(F)cc1` (stereo not drawn), the inhibition is 3.55% (inactive). In the case of `Cc1ccc(OCC(O)CN2CCN(CC(O)COc3ccc(C)cc3Cl)CC2)c(Cl)c1` (stereo not drawn), the inhibition was 24.6% (inactive).

Consider `c1ccc2c(c1)OCC(CNc1ncnc3nc[nH]c13)O2` (stereo not drawn), for which the inhibition was 81.5% (active). As to `CCn1c(CSc2nncn2-c2ccc(OC)cc2)nc2cc(S(=O)(=O)N(C)C)ccc21`, the inhibition is 15% (inactive).

As to `O=C(c1ccccc1)c1ccc2nc(N3CCCCC3)c3nncn3c2c1`, the inhibition is -3.17% (inactive). In the case of `CCCN1CCN(CCCNC(=O)CN2C(=O)COc3ccccc32)CC1` it was -8% (inactive); in that of `CCCCC(CC)C(=O)Nc1ccc(Cl)cn1` (stereo not drawn), 1.2% (inactive); in that of `CCOC(=O)C(CC)Sc1ncnc2c1nnn2-c1ccc(F)cc1` (stereo not drawn), 7.22% (inactive). As to `O=C(Nn1cc(C(=O)N2CCN(c3ccccc3F)CC2)c2ccccc2c1=O)c1cnccn1`, the inhibition was -5.99% (inactive).

For `CC(NC(=O)Nc1ccccc1)c1ccccc1` (stereo not drawn), the inhibition is 1.63% (inactive). Take `CC(C)CCNC(=O)C1CCCN(S(=O)(=O)c2ccc(F)cc2)C1` (stereo not drawn): the inhibition was 9.49% (inactive). Consider `CCOC(=O)C(CCOc1cccc(CC)c1)C(=O)OCC`, for which the inhibition is 20.3% (inactive). In the case of `Cc1cccc(N2C(=O)SC(N(CC(=O)O)c3cccc(C)c3)C2=O)c1` (stereo not drawn), the inhibition was 18.4% (inactive). Then `CCOc1cc(/C=N/O)cc(Br)c1OC`, with 2.18% (inactive); and `C=CCN1C(=O)C(O)(CC(=O)c2ccc(Cl)cc2)c2ccccc21` (stereo not drawn), with 0.03% (inactive). With `c1ccc2cc(OCCN3CCCC3)ccc2c1`, the inhibition was 17.4% (inactive). For the molecule `COc1ccc(N2CCN(CCNC(=O)CCN3C(=O)COc4ccccc43)CC2)cc1`, the inhibition was 104% (active). `CCOc1ccccc1C1NC(=O)NC(C)=C1C(=O)OCc1ccco1` (stereo not drawn): the inhibition is 16.9% (inactive). Turning to `N#CC(C(=O)c1ccc(S(=O)(=O)N2CCCCCC2)cc1)c1nc2ccccc2[nH]1` (stereo not drawn), the inhibition was -6.58% (inactive).

Consider `O=c1cc(Cn2nnc(-c3ccc(Cl)cc3)n2)nc2sccn12`, for which the inhibition is 18.2% (inactive). Regarding `CCn1c(-c2cc(OC)ccc2OC)csc1=Nc1c(C)n(C)n(-c2ccccc2)c1=O`, the inhibition is -2.42% (inactive).
